Laboratory results: PubChem BioAssay AID777 (Sanford-Burnham Center for Chemical Genomics, 2007)
Screen size: about 96,000 compounds; about 19,000 (20%) were called active.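 The calls were made as follows: active = blocking of liver enzyme CYP2C9 beyond about 50% at 5 µM (limit read from the data); inactive = the rest.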 These entries were drawn from the full list.

These compounds were tested against Cytochrome P450 2C9 (Homo sapiens) (UniProt P11712) (assay: blockers of cytochrome P450 2C9 activity – biochemical, luminescence, ADME assay, primary screen (AID 777)). Settings: CYP2C9 Supersomes, luciferin-H conversion, at 5 µM, stronger effect = higher value.
Sequence of Cytochrome P450 2C9 (Homo sapiens) (P11712 whole entry, looked up): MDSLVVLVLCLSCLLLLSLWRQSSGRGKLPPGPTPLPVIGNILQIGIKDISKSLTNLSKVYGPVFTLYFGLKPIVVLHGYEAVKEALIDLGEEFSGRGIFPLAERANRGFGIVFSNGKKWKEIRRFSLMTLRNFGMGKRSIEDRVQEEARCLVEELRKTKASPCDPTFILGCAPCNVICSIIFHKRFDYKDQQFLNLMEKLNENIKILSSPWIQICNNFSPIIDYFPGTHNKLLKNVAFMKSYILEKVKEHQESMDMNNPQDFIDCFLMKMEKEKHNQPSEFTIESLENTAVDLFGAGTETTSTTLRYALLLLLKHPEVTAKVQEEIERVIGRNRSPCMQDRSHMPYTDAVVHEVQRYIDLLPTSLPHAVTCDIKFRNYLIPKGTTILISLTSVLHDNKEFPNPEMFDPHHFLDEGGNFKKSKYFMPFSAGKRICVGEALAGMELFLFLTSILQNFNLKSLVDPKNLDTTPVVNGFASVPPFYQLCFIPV
In the case of COC(=O)[C@H](C(C)C)n1c(C)c(C(C)=O)c(C(C)=O)c1C, the inhibition is reported as 7% (inactive). In the case of CCCc1[nH]nc2c1C(c1c(C)nn(-c3ccccc3)c1Cl)C(C#N)=C(N)O2 (configuration not stated), the inhibition is reported as 52.8% (active). With CCS(=O)(=O)n1nc(-c2ccccc2)nc1SCc1ccccc1 the inhibition was 87.9% (active). N#Cc1c(N)sc2c1CCN(C(=O)OCc1ccccc1)C2 was tested, and the inhibition was 97.9% (active). With CC(c1ccccn1)N(CCN(C)C)C(=S)Nc1ccccc1F (configuration not stated) the inhibition was -1.3% (inactive). With CCOc1cc(CNCCN(C)C)c(Cl)cc1OCC(=O)NCCc1ccccc1 the inhibition was 22.3% (inactive). For Cc1cc(C(F)(F)F)c(C#N)c(SCC(=O)NC2CC2)n1, the inhibition was 17.2% (inactive). With CCOc1nc(NCCN2CCOCC2)nc(Nc2ccc(C)cc2)n1 the inhibition was 13% (inactive). With O=C(N/N=C\c1cccc(Br)c1)c1ccccc1-n1cccc1 the inhibition was 66.3% (active). With ONC(=Nc1ccccc1)c1ccccc1Cl the inhibition was 2.1% (inactive). Cc1cccc(-n2nc3c(c2NC(=O)c2ccc(Br)o2)CSC3)c1C was tested, and the inhibition was 72.3% (active). For C=C(C)Cn1c(N2CCCC2)nc2c1c(=O)[nH]c(=O)n2C, the inhibition was -5% (inactive). For O=Cc1c(N2CCN(c3cccc(Cl)c3)CC2)nc2ccccn2c1=O, the inhibition was 49.1% (inactive). CCOC(=O)C1=C(CSc2nnnn2C)N(C)C(=O)NC1c1ccccc1 (configuration not stated) was tested, and the inhibition was -20.4% (inactive). O=c1cccc(-c2ccc(Br)cc2)o1 was tested, and the inhibition was -19.8% (inactive). In the case of CC(=O)Nc1ccc(NC(=O)c2sc3nc4c(c(-c5ccc(C)cc5)c3c2N)CCC4)cc1, the inhibition is reported as -4.6% (inactive). With COc1cc(OC)c(C(=O)NC2CC(C)(C)NC(C)(C)C2)cc1OC the inhibition was -0.9% (inactive). With Cc1nonc1OCCn1nnnc1N the inhibition was 6.3% (inactive). With Cc1ccc(OC(=O)c2cc3ccccc3o2)cc1 the inhibition was -2.9% (inactive). With CCOc1cc(S(=O)(=O)NCc2ccc3c(c2)OCO3)ccc1F the inhibition was 61% (active). CCOC(=O)CN(C)Cc1c[nH]c2ccccc12 was tested, and the inhibition was 1.3% (inactive). For CC1(C)CC(=O)c2sc(N)nc2C1, the inhibition was 12.9% (inactive). For CCOC(=O)c1cccc(NC(=O)C2CCCN(S(=O)(=O)c3cnc[nH]3)C2)c1 (configuration not stated), the inhibition was 95.6% (active). In the case of N#Cc1nc(-c2ccc(OCc3ccccc3)cc2)oc1NCCCN1CCOCC1, the inhibition is reported as 41% (inactive). In the case of CCOC(=O)C1(Cc2ccc(O)cc2)NC(c2ccccc2F)C2C(=O)N(C)C(=O)C21 (configuration not stated), the inhibition is reported as -15.1% (inactive). In the case of COc1ccc(CN2CC(C(=O)NCCN3CCN(c4ccccc4F)CC3)CC2=O)cc1 (configuration not stated), the inhibition is reported as -10.3% (inactive). For CCC(=O)Nc1cccc(NC(=O)CSc2nnc(-c3ccc(NS(C)(=O)=O)cc3)n2C)c1, the inhibition was 51.3% (active). CCOc1ccc2[nH]c(=O)c(C(c3nnnn3CCOC)N3CCOCC3)cc2c1 (configuration not stated) was tested, and the inhibition was 6.5% (inactive). With COc1cccc(/C=N/NC(=O)c2cccc([N+](=O)[O-])c2)c1OS(=O)(=O)c1ccc(C)cc1 the inhibition was 1.8% (inactive). CN(Cc1ccccc1)Cc1ccccc1F was tested, and the inhibition was -5% (inactive). With Cc1ccc2nc(-c3ccc(SCC(=O)Nc4cc(C)on4)nc3)[nH]c2c1 the inhibition was 2.6% (inactive). For NC(=O)C1CCN(C(=O)c2ccc(C(F)(F)F)cc2)CC1, the inhibition was -4.8% (inactive). For CC(=O)Nc1ccc(S(=O)(=O)N2CCN(C3CCCCCCC3)CC2)cc1, the inhibition was 40.3% (inactive). With O=C(CN1C(=O)NC(Cc2ccccc2)(Cc2ccccc2)C1=O)NCC1CCCCC1 the inhibition was 55% (active). For O=c1cc(CSc2ccc(Cl)cc2)nc(N2CCOCC2)[nH]1, the inhibition was 8.5% (inactive). In the case of CC1(C)Oc2ccc3ccc(=O)oc3c2/C(=C/NCCO)C1=O, the inhibition is reported as 4.1% (inactive). O=C(c1ccc(F)cc1)c1c[nH]c(C(=O)NCc2cccnc2)c1 was tested, and the inhibition was 45.9% (inactive). In the case of Cc1cc(=O)oc2cc(OC(C)C(=O)Nc3ccc(N4CCOCC4)cc3)ccc12 (configuration not stated), the inhibition is reported as -6.3% (inactive). For O=C(c1ccccc1)C(Cn1cncn1)C(Sc1ccccc1)c1ccccc1 (configuration not stated), the inhibition was 98.5% (active). CCCCNC(=O)CCNC(=O)c1ccc(C(C)(C)C)cc1 was tested, and the inhibition was 41.3% (inactive). O=S(=O)(N/N=C\c1cccn1-c1ccccc1)c1ccc2ccccc2c1 was tested, and the inhibition was -71.5% (inactive). For CCOc1ccccc1N(CC(=O)Nc1ccccc1C(=O)OC)S(C)(=O)=O, the inhibition was 6.7% (inactive). O=C(Cn1c(-c2cncs2)nc2ccccc21)NC1CCCC1 was tested, and the inhibition was 2.4% (inactive). In the case of Cc1ccc(-c2c3c(=O)n(C)c(=O)n(C)c3cn2-c2ccccc2O)cc1, the inhibition is reported as 43.7% (inactive). COc1ccc(OC)c(/C=N/NC(=O)CSc2nnc(C)n2-c2ccccc2)c1 was tested, and the inhibition was 20.2% (inactive). With CCOC(=O)c1c(C)nc(-c2ccccc2)nc1NC(=O)C(C)C the inhibition was 23% (inactive). In the case of Cc1ccc(-c2n[nH]c(=S)n2/N=C/c2cc3c(cc2[N+](=O)[O-])OCO3)cc1, the inhibition is reported as 18% (inactive). O=C(Nc1nnc(C2CC2)s1)c1ccccn1 was tested, and the inhibition was -32.1% (inactive). For COc1ccc(CCN(C(=O)COc2ccccc2)c2nc(-c3ccccc3)cs2)cc1OC, the inhibition was 75.2% (active). CCOC(=O)C1CCCN(Cc2nc(N)nc(Nc3ccc(C)cc3)n2)C1 (configuration not stated) was tested, and the inhibition was 13.1% (inactive). In the case of CC(C)c1ccc(-c2noc(C3CCCN(S(C)(=O)=O)C3)n2)cc1 (configuration not stated), the inhibition is reported as 52.2% (active). Cc1ccc(-n2ncc3c(=O)[nH]cnc32)c(C)c1 was tested, and the inhibition was 2.5% (inactive). In the case of N#CC1=C(N)C(C#N)(C#N)[C@H](c2ccsc2)[C@H]2COCC=C12, the inhibition is reported as 61.4% (active). For COCCNc1nc(-n2nc(C)cc2C)nc2sc3c(c12)CCCC3, the inhibition was 16.5% (inactive). With CCc1nnc(NC(=O)CSc2nc3c(c(=O)n2-c2ccccc2OC)SCC3)s1 the inhibition was 7.3% (inactive). With O=C(Cc1ccc2c(c1)CCCC2)Nc1ccccc1Cl the inhibition was 13.7% (inactive). For Cc1c(-c2ccccc2)nc(N)c(C#N)c1-c1cccs1, the inhibition was 29.3% (inactive). For C/C(=C(\C#N)C(=O)NCCCN1CCOCC1)N(C)C, the inhibition was -16.4% (inactive). For O=C(NC1CCCCC1)c1ccc2c(=O)n(CC3CCCO3)c(=O)[nH]c2c1 (configuration not stated), the inhibition was -2.1% (inactive). With O=C(CCCN1C(=O)CSc2ncccc21)N1CCN(c2cccc(C(F)(F)F)c2)CC1 the inhibition was 31.1% (inactive). For COCCCNC(NC(=O)c1ccc(C)cc1)C(Cl)(Cl)Cl (configuration not stated), the inhibition was 4.7% (inactive). With Oc1ccc(Cl)cc1/C=N/c1nc2ccccc2[nH]1 the inhibition was -15.4% (inactive).
